Assay results published in PubChem BioAssay AID372 (MTDP, 2006).
In all, about 100,000 compounds went through this assay and about 770 (0.77%) were called active. This is one part of a sample in which actives are shown more often than they occur. A number with no mark means an inactive call. Cut-off read from the data, not from the text of the source: active = inhibition above about 50%; inactive = the rest.

Biological target: Gag-Pol polyprotein (Human immunodeficiency virus type 1 group M subtype B (isolate HXB2)) (UniProt P04585)
Test: RNase H inhibition, HIV 1 Gag Pol polyprotein, FRET biochemical assay, screening (AID 372)
Conditions: HIV-1 RT RNase H, FRET RNA/DNA substrate fluorescence; at 10 µM; stronger effect = higher value

SMILES | inhibition
CCn1c(-c2ccccc2C)n[nH]c1=S | 2%
O=C1NC(=S)N/C1=C\c1ccc(-c2cccc([N+](=O)[O-])c2)o1 | 14%
Cc1c(NC(=O)c2cc([N+](=O)[O-])ccc2Cl)cccc1-c1nc2ccccc2s1 | 6%
C=C(C)C(C)(C#CCN1CCOCC1)OC(C)=O (configuration not stated) | 56% (active)
Cc1ccccc1N1C(=O)c2ccc(-c3nc4ccccc4c(=O)o3)cc2C1=O | 2%
COc1ccc(N2C(=O)/C(=C/c3ccc(-c4ccccc4[N+](=O)[O-])o3)SC2=S)cc1 | 26%
Cc1ccccc1OCC(=O)Nc1cccc(-c2nc3cc(Cl)ccc3o2)c1C | 15%
CCOC(=O)C1=C(C)N=c2s/c(=C\c3ccc(-c4ccc([N+](=O)[O-])cc4)o3)c(=O)n2C1c1ccc2c(c1)OCO2 (configuration not stated) | 41%
CCC1CCc2c(sc(NC(=O)c3ccc([N+](=O)[O-])cc3Cl)c2C(=O)OC)C1 (configuration not stated) | 0%
CCOc1ccc(N(CC(=O)NCCSCc2ccc(C)cc2)S(C)(=O)=O)cc1 | 16%
Cc1ccc(S(=O)(=O)Oc2cccc(/C=C3\SC(=S)NC3=O)c2)cc1 | 53% (active)
Cc1cccc2c(Nc3ccccc3)c3ccccc3nc12 | 17%
CCc1cc(CC)c(Cc2c(CC)cc(CC)c(/C=N/NC(N)=O)c2CC)c(CC)c1/C=N/NC(N)=O | 50% (active)
CCc1ccccc1NC(=O)C(=O)NCCCOC | 14%
CC(=O)NN1C(=O)/C(=C\c2ccc(I)o2)SC1=S | 0%
CS(=O)(=O)N/N=C/c1ccc2c(c1)OCO2 | 0%
CC(C)OC(=O)c1c(NC(=O)c2ccc([N+](=O)[O-])cc2Cl)sc2c1CCCCC2 | 31%
Cc1c(OCC(N)=O)ccc2c1oc(=O)c1ccccc12 | 47%
COc1ccc(NCC(O)Cn2c3ccc(Cl)cc3c3cc(Cl)ccc32)c(OC)c1 (configuration not stated) | 27%
COc1ccc(C(=O)NC(=S)Nc2cccc(-c3nc4cc(Cl)ccc4o3)c2)cc1[N+](=O)[O-] | 23%
CCOc1ccc(C(=O)Nc2cccc(-c3nc4cc(C)c(C)cc4o3)c2)cc1[N+](=O)[O-] | 11%
O=C1NC(=Nc2cccc(Cl)c2Cl)S/C1=C\c1ccc(O)c(O)c1 | 89% (active)
COc1cccc(C(=O)NNC(=O)C2CCCO2)c1 (configuration not stated) | 4%
CCOC(=O)C1=C(O)/C(=C/c2cc(OC)c(O)c(OC)c2)SC1=Nc1ccccc1 | 13%
O=C(Nc1nnc(Cc2ccccc2F)s1)Nc1ccc(Cl)cc1Cl | 18%
CC1(C)NC(=O)N(CC(O)COc2cccc(OCC(O)CN3C(=O)NC(C)(C)C3=O)c2)C1=O (configuration not stated) | 11%
O=C(NN1C(=O)/C(=C/c2ccc(Br)cc2)SC1=S)c1ccncc1 | 5%
